High-throughput results deposited in PubChem BioAssay by National Center for Advancing Translational Sciences (NCATS).
Hits are enriched below; roughly 8% of the tested compounds scored in any of these assays.
FMDV inh: antivirals against foot and mouth disease virus. FMDV antiviral cell-based qHTS. 410,000 compounds, 1.2% hits. Potency, µM (top dose mostly 57.9 µM), inactives show at the highest dose activity change, negative = inhibition, hits mostly inhibitors; calls by dose curve; tested in HEK293T cells; also: read-out not given here; potency is read from the fitted curve at half-maximal effect; % is scaled to controls: 0 for no effect and ±100 for the full control effect; nearly all actives have a fitted effect of over 45% in size
HCV inh: inhibitors of hepatitis C virus infection; AID 651820; 340,000 compounds, 3.4% hits; Potency, µM (series often up to 41.8 µM), for inactives: top-dose activity change, negative = inhibition, hits mostly inhibitors; Huh7.5.1 HCVcc-Cre infection, luciferase reporter, 44 h; active = well fitted inhibition curve with a large enough effect; inconclusive = small, poorly fitted or top-dose-only effect, or another doubt; inactive = no such curve, though single readings can be large or run the other way; also: potency is read from the fitted curve at half-maximal effect; % is scaled to controls: 0 for no effect and ±100 for the full control effect
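After 44 h co-culture of compound, cells and HCVcc-Cre (~0.5 moi), substrate is added for 15 min at room temperature and luciferase measured over 15 sec. Cells were seeded at 1,000/well and pre-cultured 4 h.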
SARS PLpro yeast: inhibitors of SARS-CoV papain-like protease in yeast | 330,000 compounds, 0.19% hits | Potency, µM (top dose mostly 32.9 µM), inactives show at the top dose activity, positive = growth rescue, actives largely listed as activators | S. cerevisiae expressing SARS-CoV PLpro, growth rescue; calls by dose curve; also: potency is read from the fitted curve at half-maximal effect; 0% is about no effect; nearly all actives have a fitted effect of over 55% in size
MARV entry inh: inhibitors of Marburg virus binding or cell entry. Marburg virus pseudotyped entry inhibition, cell reporter. Potency, µM (top dose mostly 37.8 µM), for the others: at the top dose activity change, negative = inhibition, usual class: inhibitors. 300,000 compounds, 1.8% hits; calls by dose curve; tested in HEK293 cells; also: potency is read from the fitted curve at half-maximal effect; % is scaled to controls: 0 for no effect and ±100 for the full control effect
LASV entry inh: inhibitors of Lassa virus binding or cell entry; Lassa virus pseudotype entry inhibition, cell reporter; Potency, µM (doses to about 37.9 µM), without a hit: at the top dose activity change, negative = inhibition, actives largely listed as inhibitors; 300,000 compounds, 1.2% hits; AID 540256; calls by dose curve; tested in HEK293 cells; also: potency is read from the fitted curve at half-maximal effect; % is scaled to controls: 0 for no effect and ±100 for the full control effect; nearly all actives have a fitted effect of over 50% in size
HCMV antiviral: inhibitors of human cytomegalovirus; 410,000 compounds, 4.5% hits; activity change, negative = inhibition, % at 57.5 µM; HFF cells, HCMV-luciferase reporter, 72 h; stronger effect = lower value; in the data active = activity change below about -60%; inconclusive = no clear call, values can overlap the other calls; inactive = above about -39%; also: % is scaled to controls: 0 for no effect and ±100 for the full control effect
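Human foreskin fibroblasts infected with luciferase-reporter HCMV at MOI 1 PFU/cell, compounds at two doses. Luciferase measured 72 h post infection; normalized to buffer-only basal and Salinomycin (10uM) controls.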
* hit, by the source's call; ? = inconclusive; · = not tested or not shown; + = active, no number; [ ] = dose if it differs, or a comment.

SMILES	FMDV inh	HCV inh	SARS PLpro yeast	MARV entry inh	LASV entry inh	HCMV antiviral
COc1ccc(C(CC(=O)N2CCCC(C)C2)c2c(OC)cc(OC)c3c(-c4ccccc4)cc(=O)oc23)cc1 (centres undefined)	59%	?	-3%	·	·	-68*
Cc1cccc(N2CCN(C(=O)c3cccc(-n4c(C)nc5cccnc54)c3)CC2C)c1 (centres undefined)	18µM*	·	·	·	?	?
CCOC(=O)c1c(NC(=O)CSc2nc3ccc(C)cc3[nH]2)sc2c1CC(C)(C)NC2(C)C	-23%	6.3µM*	-7%	?	10µM*	-20
Cc1ccc(-n2c(C)nn(Cc3ccc([N+](=O)[O-])cc3)c2=O)cc1	-13%	-12%	1%	-10%[46.1 µM]	-27%	-82*
S=C(Nc1ccccc1)Nc1cccc(Cl)c1Cl	22%	8%	0%	·	·	-28
Cc1ccccc1Cn1c(=O)n(CC2CCC(C(=O)N3CCC(C)CC3)CC2)c(=O)c2sccc21 (centres undefined)	?	·	·	·	?	-75*
Cc1ccc(CCNC(=O)CCn2nc(-c3ccc(Cl)cc3)ccc2=O)cc1	-12%	·	·	·	3%[46.1 µM]	-26
CCCCN(CCCC)C(=O)c1cc2ccccc2c(=O)o1	12%	-14%	15%	1%	11%	-68*
CCc1ccc(NC(=O)c2cnn(-c3ccccc3)c2C2CCNCC2)cc1	-20%	28%	-4%	-17%	1%	?
COc1cc(C)ccc1NC(=O)Cc1csc(NC(=O)Nc2ccccc2OC)n1	?	8.9µM*	-9%	?	?	-10
N#C/C(=C/c1ccc(N2CCCCCC2)o1)c1ccc(F)cc1	-17%	?	·	10µM*	?	·
COc1ccc(-c2csc3nc(-c4ccc(F)cc4)oc(=O)c23)cc1OC	-10%	·	·	-1%[46.1 µM]	17%[46.1 µM]	7
COCCn1c(=O)c(-c2ccc(Cl)cc2)nc2cnc(N(C)C)nc21	10%	·	·	·	·	·
Cc1nn(Cc2c(Cl)cccc2Cl)c(C)c1NC(=O)c1cnn2c(C(F)F)cc(-c3ccccc3)nc12	0%	-11%	-3%	13%	-19%	-8
COc1cccc2cc(C(=O)Nc3ccc(CC(=O)O)cc3)c(=O)oc12	?	·	·	10µM*	?	-72*
Cc1cccc2c1N[C@H](C)C[C@@H]2C	·	·	·	7%	·	·
CC(=O)N1CCSc2ccc(S(=O)(=O)Nc3cccc(C)c3)cc21	-22%	14µM*	3%	·	·	?
Cn1nnnc1SCCCNCc1ccccc1OCc1ccc(F)cc1	-8%	·	·	?	-4%[46.1 µM]	-35
CCN(CC)S(=O)(=O)c1ccc(N2CCOCC2)c(NS(=O)(=O)c2cc(C(C)(C)C)ccc2C)c1	-8%	?	-3%	?	8.9µM*	-69*
Cc1ccc2c(c1)c1c(c(=O)n(-c3ccccc3C)c(=O)n1CC(=O)NCCC1=CCCCC1)n2C	?	·	·	·	-2%[46.1 µM]	18
CCC(=NCCN1CCCCC1)c1c(O)n(C)c(=O)n(C)c1=O	-1%	15%	1%	-7%	13%	18
CCc1ccc(C(=O)c2cn(CC(=O)Nc3ccc(OC)c(Cl)c3)c3nc(C)ccc3c2=O)cc1	0%	·	·	·	5%[46.1 µM]	-3
CN=c1scc(-c2cccs2)n1/N=C/c1ccc(O)c(O)c1O	10µM*	-14%	-79%	?	?	12
CCOC(=O)/C(C#N)=C/c1c(N2CCN(Cc3ccc4c(c3)OCO4)CC2)nc2c(C)cccn2c1=O	-2%	?	2%	?	?	-4
CCCCCCCCOC(=O)c1cc([N+](=O)[O-])c(Sc2ncnc3nc[nH]c23)c([N+](=O)[O-])c1	?	10%	·	?	11µM*	?
SMILES	FMDV inh	HCV inh	SARS PLpro yeast	MARV entry inh	LASV entry inh	HCMV antiviral
Cc1ccc2nc(NC(=O)c3ccco3)sc2c1	-79%	-2%	-16%	4.5µM*	1µM*	?
CC1(C)NC(C)(C)/C(=C\c2cccs2)C(=O)C1=O	-15%	-16%	-3%	13µM*	26%	-26
O=C(CNc1cccc2ccccc12)N/N=C/c1ccc([N+](=O)[O-])cc1	-9%	11%	-13%	-14%[46.1 µM]	-32%[46.1 µM]	7
COc1ccc(/C=C/c2nc(C#N)c(N3CCN(c4ccccc4)CC3)o2)cc1OC	-9%	·	·	1%[46.1 µM]	-10%[46.1 µM]	-35
CCCCNC(=O)c1cc2n(n1)[C@@H](C(F)(F)F)C[C@H](c1ccccc1)N2	·	·	·	-19%	·	·
CCOc1ccccc1C(=O)OCC(=O)Nc1cccc(S(=O)(=O)N2CCCC2)c1	?	5%	-5%	·	·	0
O=C(NC[C@@H]1CCCN2CCCC[C@H]12)c1cnn(-c2nccc(-c3ccco3)n2)c1C1CC1	-9%	·	·	·	·	·
Cc1c(/C=C/C(=O)c2ccc(O)cc2)cnn1C	11%	?	3%	-15%	1%	-14
CCCCCCC/C=C/C1=CC2(C)CC1(C)C(CCCCCCC)CC2=O (centres undefined)	·	·	·	17%[14.2 µM]	·	·
CN(C)c1ccc(C2Nc3ccccc3C(=O)N2CCCN2CCOCC2)cc1 (centres undefined)	2.8µM*	7%	-1%	·	·	9
CCOc1ccc2nc(NC(=O)CS(=O)(=O)c3ccc(Cl)cc3)sc2c1	-14%	·	·	·	?	+
Nc1ccccc1S(=O)(=O)NCCCCc1ccccc1	25%	-5%	-1%	·	·	-100*
Cc1cc(C)cc(NC(=O)C(=O)NC(C)c2ccccc2)c1 (centres undefined)	-3%	·	·	·	-1%[46.1 µM]	-26
Cn1ccsc1=NC(=O)c1ccccc1F	44%	9%	-3%	?	-2%	-17
c1ccc(C(c2c[nH]c3ccccc23)c2c[nH]c3ccccc23)nc1	-29%	0%	3%	0%	7%	23
CC(C)(C)c1ccc(C2=CSC3=NCCN23)cc1	-14%	-25%	-14%	?	?	76
CN(Cc1ccccc1)c1ccc(-c2nc(-c3ccccn3)no2)cc1[N+](=O)[O-]	5%	·	·	11%[46.1 µM]	-5%[46.1 µM]	45
CC(=O)Nc1ccc(Oc2nc(-c3ccccn3)nc3ccccc23)cc1	?	?	-2%	?	?	-102*
O=C(CSC(=S)N1CCCC1)c1cc(Br)cc(Br)c1O	-15%	13µM*	21%	?	-37%	?
CC(C)(C(=O)Nc1ccccc1)n1cc(NC(=O)c2ccc3ccccc3n2)cn1	·	·	·	·	·	59
CCOC(=O)c1sc(NC(=O)CNCc2cccnc2)c(C(=O)OCC)c1C	?	-17%	3%	?	-14%	-62*
O=c1[nH]c(=O)n([C@H]2C[C@H](O)[C@@H](CO)O2)cc1F	-16%	?	3%	?	0.29µM*	-67*
C=CCn1c(CCNC(=O)c2ccc(Cl)c(Cl)c2)nnc1SCCOc1ccc(OC)cc1	28µM*	10µM*	1%	?	-4%	-5
